The panel holds about 83,000 compounds, 20% with a hit somewhere; the sample as a whole holds those more often.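 Assay: single dose, 48 h. Readout: percent growth (0 = no net growth; negative = cell death). Active: <10.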 Calls of active or inactive are those of the source.

The experiment concerns HL-60(TB) leukemia. In words: NCI-60 one-dose screen, 48 h (100 = growth as untreated, 0 = no growth, -100 = all killed). The note with it: 10 µM unless noted.
With `C[C@@H]1C=C2C(=O)O[C@@H]3CC[C@H](C1)[C@]23O`, the growth is 72.4% (inactive).

For `COc1ccccc1NC(=O)n1c(=O)cc(C)c2ccc(O)cc21`, the growth was 105% (inactive).

In the case of `COc1cc2ncnc3c2cc1OCCCCCN(C)Cc1ccc(Br)cc1N3`, the growth is 33.7% (inactive).

For the molecule `O=C1c2ccccc2C(=O)c2c([N+](=O)[O-])ccc(Cl)c21`, the growth was 111% (inactive).

Regarding `O=C(Cc1ccc(/C=C/C(=O)c2ncc[nH]2)cc1)Nc1ccc(Br)cc1`, the growth is 0.0282% (active).

`CCOC(=O)CCN(C(=O)Nc1ccccc1)C1CCCCC1`: the growth is 113% (inactive).

`c1ccc2nc(Cn3c[n+](Cc4ccc5ccccc5n4)c4ccccc43)ccc2c1`: the growth is -40.1% (active).

As to `COc1ccc(NC(=S)/N=c2\oc3c(OC)cccc3cc2-c2cc3ccccc3[nH]2)cc1`, the growth was 93.1% (inactive).

Consider `BrCc1cccc(C[P+](c2ccccc2)(c2ccccc2)c2ccccc2)c1`, for which the growth was 12.2% (inactive).

In the case of `CC1CN(/N=C/c2ccc([N+](=O)[O-])o2)C(=N)O1` (stereo not given), the growth is 99.8% (inactive).

Regarding `O=C1/C(=C\c2cn(-c3nc(N4CCOCC4)nc(N4CCOCC4)n3)c3ccccc23)c2ccccc2N1c1c(Cl)cccc1Cl`, the growth was 64.7% (inactive).

On to `CN(C)CN1CCN(c2ccc3nc(-c4ccc5nc(-c6ccc(C(F)(F)F)cc6)[nH]c5c4)[nH]c3c2)CC1`, for which the growth was 59.6% (inactive).

As for `CC[C@H](C)[C@@H]1NC(=O)[C@H](Cc2ccc(O)cc2)N(C)C(=O)[C@H](Cc2ccccc2)NC(=O)CN(C)C(=O)[C@@H]2CCCN2C(=O)[C@@H](Cc2ccccc2)N(C)C(=O)[C@H](CC(C)C)NC1=O`, the growth was -24% (active).

Take `O=C1c2ccccc2-c2c1c1ccncc1c(=O)n2CCCn1ccnc1`: the growth is 35.7% (inactive).

For the molecule `Cc1ccc(S(=O)(=O)Oc2ccc3c4c(c(=O)oc3c2)CCCCC4)cc1`, the growth was 20.4% (inactive).

Regarding `O=C(Nc1ccc(F)cc1)c1cc2cc(Nc3nc(-c4ccccc4)nc4ccccc34)ccc2oc1=O`, the growth was 102% (inactive).

Regarding `CCCCCCN(CCCCCC)CC(O)c1cccc2ccc(Cl)cc12` (stereo not given), the growth is 69.5% (inactive).

Take `CC1=NN(c2ccc(S(=O)(=O)O)cc2Cl)C(=O)C1`: the growth was 143% (inactive).

Turning to `O=C(Oc1cccc2cccnc12)c1ccccc1`, the growth was 93.7% (inactive).

For the molecule `Cc1ccccc1[P+](Cc1ccccc1)(c1ccccc1)c1ccccc1`, the growth is -26.9% (active).

As for `O=C1C=CC(n2cc(F)c(=O)[nH]c2=O)O1` (stereo not given), the growth is 45.3% (inactive).

For the molecule `CCCCNc1nc(NN2C(=O)c3cccc4cccc(c34)C2=O)nc(-n2cnc3ccccc32)n1`, the growth was 94.2% (inactive).

As to `CCN(CC)CCCNc1nc2ccccc2c2c(=O)c3cc(Cl)ccc3sc12`, the growth was 64.5% (inactive).

Consider `COc1cc2c(cc1OCCCN1CCN(c3ncnc4ccccc34)CC1)N=CC1CCCN1C2=O` (stereo not given), for which the growth is -53.2% (active).

Consider `Fc1ccc(-c2nn3c(-c4cc(C(F)(F)F)cc(C(F)(F)F)c4)nnc3s2)cc1`, for which the growth is 92.2% (inactive).

Turning to `COc1ccc(C2CC(c3cc(OC)c(OC)c(OC)c3)=NO2)cc1OCCCCOc1cc2c(cc1OC)C(=O)N1CCC[C@H]1C=N2` (stereo not given in full), the growth is 34% (inactive).

With `O=Cc1c(OCc2cnnn2CC(=O)Nc2ccc(Cl)cc2)ccc2ccccc12`, the growth was 98.5% (inactive).

In the case of `CC(=O)/C(=C/c1ccc(Br)cc1)C(=O)c1ccccc1`, the growth was 57% (inactive).

As to `C(=C\c1ccccc1)/CN1CCN(C(c2ccccc2)c2ccccc2)CC1`, the growth was 85.3% (inactive).

`O=C(CN1C(=O)S/C(=C\c2ccccc2)C1=O)Nc1ncc(Cc2ccccc2Cl)s1`: the growth was 95.1% (inactive).

With `CC(C)(C)c1ccc(OCCCCCCN2CCNCC2)cc1`, the growth is 15.2% (inactive).

`Cc1ccc(C)c2c1CCC2=O`: the growth was 134% (inactive).

On to `O=C1Nc2ccccc2/C1=C\c1c[nH]c2ccc(Br)cc12`, for which the growth is 73.1% (inactive).

`O=C(CBr)CN1C(=O)c2ccccc2C1=O`: the growth was 103% (inactive).

Take `Nc1nc2c(c3ncccc13)C(c1ccccc1)Cc1ncccc1-2` (stereo not given): the growth is 65.9% (inactive).

Take `COC(CC(F)F)c1cn(S(=O)(=O)c2ccc(C)cc2)c2ccccc12` (stereo not given): the growth is 8.92% (active).

Turning to `CC(=O)c1sc2sc(C(C)=O)c(C)c2c1C`, the growth was 90.1% (inactive).

`COC(=O)c1nc(N)nc(C(=O)OC)c1C(=O)c1cccc2ccccc12`: the growth was 107% (inactive).

Turning to `COc1ccc2nc(C)cc(Sc3nc4ccccc4s3)c2c1`, the growth was 6.64% (active).

Take `NC(=O)c1cc(Cl)ccc1NC(=O)/C=C/c1ccccc1`: the growth is -30.8% (active).

Values taken from PubChem BioAssay (NCI).
